Assay outcomes as filed in PubChem BioAssay.
Compounds with a hit are over-represented: about 9% of the library has one in this group of screens.
ALDH1A1 inh: blocks purified human ALDH1A1 activity. P00352. Purified ALDH1A1, NADH fluorescence, propionaldehyde substrate. Potency, µM (series often up to 75.3 µM), inactives show at the highest dose activity, negative = inhibition, hits mostly inhibitors. actives 7.3% (n = 220,000);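 further: potency means the concentration at half of the fitted maximal effect; plate controls were no enzyme wells and a reference inhibitor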
IMPase cell inh: cell-permeable inhibitors of inositol monophosphatase (IMPase) | P97697 | CHO-M1 cells, IP1 accumulation, HTRF TR-FRET ratio | inhibition (IP1 accumulation), % at 46.1 µM | 120,000 tested, under 10 active | AID 901; active means well fitted curve in the direction sought with a large enough effect in the signal ratio, not every such curve was filed as active; inconclusive means small, poorly fitted or top-dose-only effect, or a change in a side signal; inactive means no such curve, though single readings can be large or run the other way; the % refers to the signal ratio;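 further: cells stimulated with carbachol in lithium chloride buffer; plate controls were DMSO basal wells for no effect and reference inhibitor wells for full effect; higher means more IMPase inhibition seen as more IP1 and lower FRET ratio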
Target sequence (P97697 whole entry, looked up): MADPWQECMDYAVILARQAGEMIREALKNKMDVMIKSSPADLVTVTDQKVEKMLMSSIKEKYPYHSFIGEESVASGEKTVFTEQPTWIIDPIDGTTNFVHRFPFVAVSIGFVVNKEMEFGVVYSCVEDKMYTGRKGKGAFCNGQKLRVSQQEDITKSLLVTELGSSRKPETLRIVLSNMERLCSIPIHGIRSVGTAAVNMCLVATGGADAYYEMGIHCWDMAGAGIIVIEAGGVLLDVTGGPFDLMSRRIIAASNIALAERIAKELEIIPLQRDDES
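Carbachol-driven Gq signalling in CHO-M1 cells (2000/well) generates IP1. Compounds that block IMPase raise IP1 and so reduce the FRET signal from Eu-anti-IP1 and d2-IP1 after a 10 min room-temperature lysis.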
HPGD block: blocks human HPGD enzyme activity. P15428. actives 4.3% (n = 150,000). AID 894. Potency, µM, for inactives: top-dose activity change, negative = inhibition, usual class: inhibitors. purified HPGD, NADH fluorescence kinetic, PGE2 substrate; further: potency means the concentration at half of the fitted maximal effect
Target sequence (P15428 whole entry, looked up): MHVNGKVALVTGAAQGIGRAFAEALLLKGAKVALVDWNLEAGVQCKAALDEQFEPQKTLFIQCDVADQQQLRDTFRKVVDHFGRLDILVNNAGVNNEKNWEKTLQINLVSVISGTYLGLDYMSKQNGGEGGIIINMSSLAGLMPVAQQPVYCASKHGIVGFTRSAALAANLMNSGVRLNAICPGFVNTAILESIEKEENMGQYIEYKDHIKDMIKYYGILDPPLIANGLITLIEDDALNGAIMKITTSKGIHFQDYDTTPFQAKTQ
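20 nM HPGD preincubated 15 min at room temperature with compound in 50 mM Tris-HCl pH 8, 0.01% Tween 20. Started with 1 mM NAD+ and 30 uM prostaglandin E2; NADH fluorescence (360/450 nm) read 5 times over 30-s intervals, last minus first.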
* hit, by the source's call; u = inconclusive; x = no result shown; [ ] = dose if it differs, or a comment. Unless noted, the call rests on the fitted dose curve; in most records, active means well fitted inhibition curve with a large enough effect (not every such curve was filed as active); inconclusive means small, poorly fitted or top-dose-only effect, or another doubt; inactive means no such curve, though single readings can be large or run the other way. Unless noted, on the % scale 0 is the no-effect control and ±100 the full control effect.

SMILES	ALDH1A1 inh	IMPase cell inh	HPGD block
Cc1c(C(N)=O)sc(N)c1C(=O)OC(C)C	-5%	-4	-22%
Cn1ccnc1SCC(=O)N1CCN(S(=O)(=O)c2ccccc2)CC1	2%	x	x
O=C(O)CCC(=O)N1CCc2cc(S(=O)(=O)NC3CCCc4ccccc43)ccc21 (stereo not drawn)	u	-5	x
Cc1nn(C)c(C(=O)NC2C3CC4CC(C3)CC2C4)c1Cl (stereo not drawn)	u	x	-9%
O=c1ncn(-c2ccc(F)cc2)c2ncccc12	2%	1	-6%
Oc1ccccc1/C=N/Nc1ccnc(SCc2ccccc2)n1	-2%	x	28µM*
Cc1[nH]c2ccccc2c1/C=N/NC(=O)c1cccc([N+](=O)[O-])c1	0%	x	x
COc1cccc2cc(C(=O)CC3(O)C(=O)N(Cc4ccccc4)c4ccccc43)c(=O)oc12 (stereo not drawn)	0.089µM*	-21	-1%
C#CCN1C(=O)C(O)(CC(=O)c2cccc(OC)c2)c2ccccc21 (stereo not drawn)	1.6µM*	6	-10%
Cc1ccc(N2C(=O)CSC2c2cccnc2)cc1F (stereo not drawn)	-2%	14	-5%
CCCCNC(=S)Nc1ccc2cn[nH]c2c1	-1%	x	-12%
Cc1ccc(O)c(Sc2cc(C)ccc2O)c1	-3%	20	16µM*
CN(C(=O)c1ccc(Cl)cc1)C1=CCCCC1CCC#N (stereo not drawn)	-6%	5	-5%
CC(C)(C)C(=O)NC(=S)NNC(=O)c1ccc(Cl)cc1Cl	10%	x	x
CC(C)C(=O)Nc1ccc(C(=O)Nc2ccc(Br)cc2F)cc1	3%	x	x
O=C(NCC1CCCO1)c1cccc(N2CCCC2=O)c1 (stereo not drawn)	4%	0	-19%
CCn1cc(CN2N=C(C)CC2c2ccccc2)c(C)n1 (stereo not drawn)	2%	x	x
CCN(CC)S(=O)(=O)c1ccc2c(c1)nc(SCC(N)=O)n2-c1ccc(OC)cc1	u	7	22µM*
CCC(=O)N1CCc2cc(S(=O)(=O)CCC(=O)Nc3ccc(CC)cc3)ccc21	2%	3	-7%
CC1CCCCC12NC(=O)N(CC(=O)Nc1ccccc1N1CCOCC1)C2=O (stereo not drawn)	-10%	x	x
Cc1ccc(N(O)C(=O)OCCNC(=O)Nc2ccccc2)cc1	-3%	2	-4%
COc1cccc(CNc2ccc(C)c(Cl)c2)c1	-10%	x	x
Cc1cc(CNC(=O)Cc2ccc(F)cc2)c2ccccc2n1	17%	x	x
CCn1cc(C(=O)NCc2ccco2)c(=O)c2cc(S(=O)(=O)N3CCC(C)CC3)ccc21	u	-3	-21%
Cc1ccc([N+](=O)[O-])cc1NC(=O)Nc1onc(C)c1C	3%	x	x
SMILES	ALDH1A1 inh	IMPase cell inh	HPGD block
COc1ccc(S(=O)(=O)N2CCCC(C(=O)NCc3ccncc3)C2)cc1 (stereo not drawn)	3%	5	-11%
CCOC(=O)C1CCCN(C2CC(=O)N(c3ccc(C)cc3)C2=O)C1 (stereo not drawn)	-8%	-2	-5%
CC(=O)c1cccc(NC(=O)CCCSc2nc(-c3ccco3)cc(C(F)(F)F)n2)c1	x	-2	x
COc1cc(/C=N/NC(=O)CSc2cc(C)c(Br)cc2C)ccc1O	0%	3	-13%
COc1cc(CN2CCN(Cc3ccc([N+](=O)[O-])cc3)CC2)c([N+](=O)[O-])cc1OC	35µM*	x	x
Cc1ccccc1Nc1nc(N)nc(CSc2nncn2C)n1	-4%	x	x
CCOP(=O)(OCC)C(NC(=O)Nc1ccc(Cl)cc1)C(=O)N(CC)CC (stereo not drawn)	2%	2	-2%
O=C(/C=C/c1ccccc1)N1CCCN(C(=O)/C=C/c2ccccc2)CC1	5%	8	-3%
Cc1ccc(NC(=O)c2ccc(OC(=O)c3ccco3)cc2)cc1	-1%	8	-11%
O=C1CN(C(=O)c2ccc(Br)o2)C(c2ccccc2)c2cc(Br)ccc2N1 (stereo not drawn)	22µM*	14	-16%
O=C(CSC1=NCCS1)NC(NC(=O)CSC1=NCCS1)c1ccccc1	5%	x	x
CCOc1ccc(CCN2C(=O)C3C4C=CC(C4)C3C2=O)cc1OCC (stereo not drawn)	3.5µM*	16	-12%
CNC(=S)N1N=C(c2ccc(OC)cc2)CC1c1ccc(N(C)C)cc1 (stereo not drawn)	-13%	3	-15%
COC(=O)c1c(NC(=O)COc2cccc(C(F)(F)F)c2)sc2c1CCCC2	x	3	x
CCc1c(C)[nH]n(-c2nc(-c3cccc([N+](=O)[O-])c3)cs2)c1=O	14µM*	x	-17%
CC1=C(C(=O)Nc2ccc(Cl)cc2)C(c2cccs2)n2nnnc2N1 (stereo not drawn)	5µM*	-2	-10%
FC(F)(F)c1ccccc1-c1cncnc1NCc1cccnc1	8%	x	x
O=C(O)C1C2CCC(O2)C1C(=O)Nc1cccc(F)c1 (stereo not drawn)	0%	3	-7%
CCOC(=O)CNC(=O)O[C@H]1C(=O)c2cc(OC)ccc2O[C@@H]1c1ccc(OC)c(Br)c1	-3%	x	-9%
Cc1ccccc1-c1ccc(=O)n(CC(=O)Nc2ccc(C(=O)N3CCCC3)cc2)n1	u	-1	14µM*
Cn1cccc1C(=O)N1CCC[C@@]2(CCN(c3ccccc3)C2)C1	u	x	-11%
CC(C)Cc1c2c([nH]c(=S)c1C#N)CCCC2	-8%	x	22µM*
C=CCN(CC(=O)NC1CCS(=O)(=O)C1)S(=O)(=O)c1ccccc1C(F)(F)F (stereo not drawn)	12%	x	x
CN(Cc1nc(-c2ccccn2)no1)S(=O)(=O)c1ccc(Cl)cc1	u	0	25µM*
O=C(Cn1ncc(Cl)c(Cl)c1=O)NCC1CCCCC1	22µM*	x	-8%
SMILES	ALDH1A1 inh	IMPase cell inh	HPGD block
Cc1onc(-c2c(F)cccc2Cl)c1C(=O)N1CCc2ccccc2C1	-5%	12	-10%
O=C1CC(c2cc(F)ccc2F)c2cc3c(cc2N1)CCC3 (stereo not drawn)	-5%	x	x
CCCOC(=O)c1ccc(NC(=O)CCOc2ccccc2)cc1	14µM*	-1	-18%
CC(=O)N/C(=C/c1ccccc1)C(=O)N1CCCCC1	u	-6	x
COCCN1C(=O)N[C@@H](c2ccc(Br)cc2)C(C(C)=O)=C1C	-1%	x	-5%
CC(=O)NC(Cc1cccc(F)c1)C(=O)NC1CCN(C(=O)c2cccc(C)c2)CC1 (stereo not drawn)	4%	x	x
Cc1cccc(-c2nnc(SCC#N)n2-c2ccccc2)c1	-4%	-13	-2%
Cc1cc(C)cc(N(C(=O)c2cccs2)C2C=CS(=O)(=O)C2)c1 (stereo not drawn)	7%	x	x
Cn1cnnc1-c1cccc(NC(=O)c2cc(F)c(F)cc2Cl)c1	-9%	x	x
Brc1cccc(OCCCN2CCCCCC2)c1	13µM*	x	x
COc1ccccc1C(=O)NC1(C(F)(F)F)C(=O)Nc2c1c(=O)[nH]c(=O)n2-c1ccccc1 (stereo not drawn)	x	1	x
N#Cc1ccc(CN2CC[C@@]3(CCCN(C(=O)c4cccc(F)c4)C3)C2)cc1	-9%	x	28µM*
Nc1[nH]n2c(=O)cc(-c3ccccc3)nc2c1N=Nc1ccc2c(c1)OCO2	3%	x	x
O=C1OC(c2ccccc2)=NC12CC2c1ccc(Cl)cc1 (stereo not drawn)	28µM*	x	28µM*
CCCCc1cc(=O)oc2cc(C)c(CN3CCCC3)c(O)c12	22µM*	0	-17%
O=C(CSc1nnc(-c2n[nH]c3ccccc23)n1-c1ccccc1)Nc1ccccc1Cl	u	x	-23%
